Measurements: ChEMBL document CHEMBL3988442, “University of Dundee, Small-Polar-MMV Screening Library” (2021)
The whole screen tested about 48,000 compounds, of which about 13,000 (27%) showed an effect of 50% or more. Some of the results follow.

These compounds were tested on Wolbachia pipientis (assay: Anti-Wolbachia Cell-Based Screen). Details: 5 µM.
Type: functional
Design: scale not given: in the data most compounds retested in dose-response had high values

Compound	Percent Effect [%]
CN1C[C@H](O)C[C@H]1c1nc(-c2ccc(OC(F)(F)F)cc2)no1	-6.164
CC(=O)N(Cc1ncc(C(C)C)o1)C1CCN(Cc2ncc[nH]2)C1 (centres undefined)	11.04
CSCCNC(=O)c1ccc(OC2CCN(CC(C)(C)C)CC2)c(Cl)c1	-14.62
O=C(NC[C@H]1CC[C@H](c2nnc(-c3cccnc3)o2)CC1)C1CC1	169.2
Cc1cccc(C(=O)N2CCO[C@H]3[C@H](OCCN(C)C)CC[C@@H]32)n1	97.76
CCCc1nc(C)c(C(=O)NS(=O)(=O)c2ccc(C#N)cc2)s1	11.71
O=C(Cn1cnc2ccccc2c1=O)Nc1cc(C2CC2)n[nH]1	0.387
Cc1ccc(C(=O)O)cc1-c1cccc2c1CCNC2	128.8
Cc1nc(CN(C)S(=O)(=O)c2ccc(F)cc2Br)no1	-1.638
CN1CCCc2cc(CNC(=O)c3ccc(NC4CC4)nc3)ccc21	-0.6873
COCCCNC(=O)N1CCC(CNC(=O)c2cnn(C)c2)CC1	114
NC(=O)N1CCCC1COC(=O)c1ccc(F)cc1Br (centres undefined)	-14.4
CC(C)CCOc1ccc(C(C)NC(=O)Cn2cccnc2=O)cc1 (centres undefined)	-2.548
O=C(CC1CCCC1)N[C@H]1CN(Cc2c[nH]cn2)C[C@@H]1C1CC1	-0.5907
CNc1nc(C(=O)N2CCCN(c3ccnc(C)c3)CC2)cs1	103.6
Cc1c(C(=O)NCC2CCN(Cc3c[nH]cn3)C2)[nH]c2ccccc12 (centres undefined)	1.148
CN(C)c1cncc(-c2ccnc3c2ccn3C)n1	-34.59
CC(C)N1[C@@H](C(=O)NCC2CC2)C[C@@H]2CN(Cc3ccco3)C[C@@H]21	96.03
Cc1nc(Cn2c3c(ccc2=O)CCN(CC2CC2)CC3)cs1.O=C(O)C(F)(F)F.O=C(O)C(F)(F)F	7.996
O=C(NC[C@H]1OC[C@@H](NC2CCC(F)(F)CC2)[C@@H]1O)N1CCOCC1	-13.75
CC(C)n1[nH]c(=O)c2c1NC(=O)CC2c1ccc2ncccc2c1 (centres undefined)	8.497
CCN1C(=O)C(C)(C)c2cc(NC(=O)c3ccco3)ccc21	-4.693

Compound	Percent Effect [%]
CN(Cc1ccc(C2CC(=O)Nc3n[nH]cc32)o1)S(C)(=O)=O (centres undefined)	5.804
O=C(COc1ccc(Cl)cc1)N1CCN(c2cnccn2)CC1	138.2
CC1N(CC2CC2)C(=O)COC12CCN(C(=O)c1cscn1)CC2 (centres undefined)	-4.225
Cc1cccc(CN2CCC3(CCCN(C(=O)c4ccoc4)C3)C2=O)n1.O=C(O)C(F)(F)F (centres undefined)	1.474
CN(Cc1ccccc1F)C(=O)c1cc(Cl)c[nH]1	92.86
Cn1cc(-c2cccc(CNC(=O)N3CCC[C@@H]3CO)c2)cn1	-23.52
Cc1ncsc1CCN1CCC(N(C)Cc2noc(C(C)C)n2)C1 (centres undefined)	6.438
O=S(=O)(Nc1ccc2c(c1)OCCO2)N1CCCCC1	85.12
CCO[C@@H]1CO[C@@]2(CCCN(Cc3scnc3C)C2)C1.O=C(O)C(F)(F)F	-0.3895
CC(C)CS(=O)(=O)Nc1ccc2c(c1)OCC(C)(C)C(=O)N2C	141.6
Cc1ccccc1C(O)CNS(=O)(=O)Cc1cccc(C#N)c1 (centres undefined)	1.082
O=C(O)c1ccc(F)c(S(=O)(=O)Nc2ccc(-n3cccn3)c(Cl)c2)c1	-11.53
CN(CC1(O)CCN(c2ccnc3ccncc23)CC1)C(=O)CCN	110.4
COc1cc(CNC(=O)CNc2cc(Cl)ccc2OC)ccn1	-1.117
Cc1nn(C(C)C)c(C)c1S(=O)(=O)Nc1cccc(C(=O)O)c1	0.846
CN(Cc1ccccc1)CC1(O)CCCN(CCC2CCCCC2)C1=O (centres undefined)	-12.81
CC(C)CCN(C)C(=O)c1cc(CN2CCC(O)CC2)on1	-4.489
CN(C)Cc1noc2c1CN(C(=O)c1ccncc1)CC2.O=C(O)C(F)(F)F.O=C(O)C(F)(F)F	-9.47
CCCS(=O)(=O)Nc1ccc2c(c1)OCC(C)(C)C(=O)N2C	-9.167
O=C(CNC(=O)Nc1c(F)cc(F)cc1-c1ccccc1)NC1CC1	131.5
CCc1ccc(NC(=O)N2C[C@H]3C[C@H](C(=O)NC)[C@@H](C2)O3)cc1	-8.923
Cc1nc(CN2CC(=O)N(C)c3ccccc3C2=O)no1	7.895

Compound	Percent Effect [%]
CCSc1ccc(NC(=O)NC(C)c2ccncc2)cn1 (centres undefined)	4.069
CC1(C)CC(N(Cc2cccnc2)Cc2cccc(F)c2)CC(C)(C)N1.O=C(O)CC(O)(CC(=O)O)C(=O)O	152.9
CCn1ncc2c1CCCC2NCc1csc(C(C)C)n1 (centres undefined)	-1.873
Cc1noc(CN(C)CC2CCN(CCO)CC2)n1	3.042
CN(CCNC(=O)c1scnc1Cl)c1ccccc1	-4.925
CC(C)c1ccc(C(=O)N2CCOCC2CC(=O)c2ccco2)cn1 (centres undefined)	178.1
CSC(C)(C)CNC(=O)NCC[S+]([O-])c1ccccc1F (centres undefined)	3.709
CN(CC(=O)Nc1nncs1)CC1CCCN1c1cccnn1 (centres undefined)	-0.3075
Cc1cc(NC(=O)Cn2cc(C#N)c(=O)c3cc(Br)ccc32)no1	-1.057
Cc1ccsc1C(=O)N1CCc2ncc(CN(C)C)n2CC1.O=C(O)C(F)(F)F	-9.607
Cc1nc(=O)c2ccccc2n1C1=CCN(CC(=O)NC(C)C)CC1	121.8
CCn1nc(C)c(C(=O)N2C[C@@H](CN(C)CCOC)[C@@H](CO)C2)c1C	114
O=C(O)c1ccc(Cc2cccc(F)c2)nc1	176.5
CCc1nnc(CN2CCCCC2Cn2cncn2)o1 (centres undefined)	78.77
Cc1ccc(S(=O)(=O)NCc2[nH]ncc2Br)cc1F	-12.16
COC(=O)[C@H]1C[C@@H](O)CCN1S(=O)(=O)c1ccc(F)cc1F	-1.254
c1cnc(N2CCOCC3(CCN(c4cnccn4)CC3)C2)nc1	-29.45
CCS(=O)(=O)Cc1nnnn1-c1ccccc1	1.834
COc1ccc(CN2C[C@@H]3COC[C@H](N4CCN(C)CC4)[C@@H]3C2)cc1.O=C(O)C(F)(F)F.O=C(O)C(F)(F)F.O=C(O)C(F)(F)F	-28.1
Nc1cc2c(nn1)CCN(C(=O)c1cccnc1Oc1ccccc1)C2	-19.15
